Drawing on PubChem BioAssay (EPA / NIEHS), this text covers outcome and AC50 for 16 compounds.

In general, AC50 refers to the midpoint of the concentration-response curve, whichever way the signal moves.

The target of experiment [1] is Estrogen receptor (Homo sapiens) (UniProt P03372). As to the kind of experiment: CCTE_Deisenroth_AIME_384WELL_LUC_Active: CCTE's 384-well Estrogen Receptor Transactivation Assay with AIME metabolic competence (ERTA luciferase; metabolism positive), Deisenroth Lab (AID 2284030). The essentials: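 Readout: bioluminescent luciferase induction in VM7Luc4E2 cells 24 hour after receiving medium from a 2 h rat hepatic S9 (induced, alginate microsphere) metabolism step. Concentrations 0.002 - 200 uM; activity scaled to 17beta-estradiol positive control.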

Experiment [2] in a line: CCTE_Deisenroth_AIME_384WELL_CTox_Active: Cytotoxicity Assessment (CTOX) in CCTE's 384-well Estrogen Receptor Transactivation Assay with AIME metabolic competence (metabolism positive), Deisenroth Lab (AID 2284037).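 Also: chemicals first conditioned 2 h by alginate-bound induced rat liver S9 before cells; activity means signal loss indicating cell death.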 The essentials:
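Chemicals pre-incubated 2 hours with alginate-immobilised phenobarbital/beta-naphthoflavone-induced male Sprague Dawley rat liver S9, then conditioned medium applied 24 hour to VM7Luc4E2 cells. Viability by fluorogenic protease substrate; 10-point series 0.002 - 200 uM.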

For experiment [3], the target named is Estrogen receptor (Homo sapiens) (UniProt P03372). Put plainly: CCTE_Deisenroth_AIME_384WELL_LUC_Inactive: CCTE's 384-well Estrogen Receptor Transactivation Assay without AIME metabolic competence (ERTA luciferase; metabolism negative), Deisenroth Lab (AID 2284038).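 Also: VM7Luc4E2 breast cells given medium preincubated 2 h with S9-free microspheres; hits raise estrogen receptor luciferase signal so potencies reflect agonists.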 The essentials: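 Metabolism-negative mode: AIME lids stamped in alginate-water, no hepatic S9. 2 h chemical incubation → medium onto VM7Luc4E2 ERTA, 24 h. Readout luciferase luminescence; gain-of-signal fit vs 17beta-estradiol. Conc. 0.002 - 200 uM.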

Experiment [4] has the same target. As to the kind of experiment: CCTE_Deisenroth_AIME_384WELL_LUC_Shift: CCTE's 384-well Estrogen Receptor Transactivation Assay with AIME metabolic competence data shift (ERTA luciferase; difference in metabolism positive and negative), Deisenroth Lab (AID 2284041; active = hit-call score of the fitted dose curve at least 0.9, where 1 is the maximum; inactive = score below 0.9;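 also: shift is response with S9 minus without S9 so positive means metabolism raised ER signal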). The essentials: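 Chemicals (0.002–200 uM, 10 points) pre-incubated 2 h with alginate-encapsulated induced male Sprague Dawley rat liver S9 or S9-free, then medium applied 24 h to VM7Luc4E2 cells; luciferase. Endpoint is per-concentration difference, S9-positive minus negative.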

A short description of experiment [5]: CCTE_Deisenroth_AIME_384WELL_CTox_Inactive: Cytotoxicity Assessment (CTOX) in CCTE's 384-well Estrogen Receptor Transactivation Assay without AIME metabolic competence (metabolism negative), Deisenroth Lab (AID 2284039).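 Also: cell viability via live-cell protease substrate cleaved to fluorescent probe; cells exposed 24 h to medium preincubated 2 h with alginate-water beads without S9; loss of fluorescence signal means loss of viability.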 The essentials: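 VM7Luc4E2 cells, metabolism-negative arm: test chemicals (0.002–200 uM, 10 points) pre-incubated 2 h with alginate-water microspheres, then medium transferred to cells for 24 h. Viability read as protease-substrate cleavage to fluorescent probe; loss-of-signal, bidirectional fitting.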

Experiment [6] can be described thus: CCTE_Shafer_MEA_dev_firing_rate_mean: CCTE's Neural Network Formation Assay for Mean Firing Rate, Shafer Lab (AID 2284031; active = hit-call score of the fitted dose curve at least 0.9, where 1 is the maximum; inactive = score below 0.9;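 as to AC50: curve fitted for loss of firing so AC50 reflects decreased mean firing rate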). The essentials:
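Extracellular spike frequency, AUC over DIV 5–12 recordings, in rat cortical neuron MEA cultures dosed from plating; loss direction vs DMSO.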

Experiment [7] is described as follows: CCTE_Shafer_MEA_dev_per_burst_spike_percent: CCTE's Neural Network Formation Assay for Percent of Spikes in a Burst, Shafer Lab (AID 2284032; active = hit-call score of the fitted dose curve at least 0.9, where 1 is the maximum; inactive = score below 0.9;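 as to AC50: fitted as a decrease in burst spike percentage below DMSO baseline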). The essentials: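 Value is trapezoidal AUC over recordings on days 5, 7, 9 and 12 of the well-mean fraction of spikes falling in single-electrode bursts; rat cortical cultures exposed continuously from plating, treatment renewed DIV 5 and 9, fitted downward against DMSO.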

A short description of experiment [8]: CCTE_Shafer_MEA_dev_burst_rate: CCTE's Neural Network Formation Assay for Burst Rate, Shafer Lab (AID 2284042; active = hit-call score of the fitted dose curve at least 0.9, where 1 is the maximum; inactive = score below 0.9). The essentials:
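Primary rat cortical neurons on PEI-coated 48-well MEA plates (laminin added with cells at plating) (16 electrodes/well), exposed from plating to day 12, dosing renewed at DIV 5 and 9. Burst rate averaged over active electrodes, recorded DIV 5, 7, 9, 12, summarized as AUC; loss versus DMSO.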

A short description of experiment [9]: CCTE_Shafer_MEA_dev_bursting_electrodes_number: CCTE's Neural Network Formation Assay for Number of Bursting Electrodes, Shafer Lab (AID 2284043).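 As to AC50: potency is for loss of bursting electrodes relative to DMSO.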 The essentials: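 Rat cortical primary neurons, 48-well MEA, 16 electrodes/well; dosing DIV 0–12, re-dosed with full media change DIV 5, 9. Recordings DIV 5/7/9/12, AxIS adaptive spike detector; bursting electrode = ≥1 burst/2 min. AUC across days; loss of signal vs DMSO.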

A short description of experiment [10]: CCTE_Shafer_MEA_dev_per_burst_interspike_interval: CCTE's Neural Network Formation Assay for Burst Interspike Interval, Shafer Lab (AID 2284044; active = hit-call score of the fitted dose curve at least 0.9, where 1 is the maximum; inactive = score below 0.9;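 as to AC50: potency for a decrease of within-burst interspike interval below DMSO level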). The essentials: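 Readout is the average time between spikes inside single-electrode bursts, taken as a well mean across bursting electrodes. Cortical neurons from rat developed networks on MEA plates under continuous 12-day exposure; recordings on days 5, 7, 9 and 12 were integrated by trapezoidal AUC.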

The nature of experiment [11]: CCTE_Shafer_MEA_dev_burst_duration_mean: CCTE's Neural Network Formation Assay for Mean Burst Duration, Shafer Lab (AID 2284045; active = hit-call score of the fitted dose curve at least 0.9, where 1 is the maximum; inactive = score below 0.9;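 as to AC50: curve fitted for loss meaning shorter burst duration than DMSO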). The essentials:
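Rat cortical cultures, 1.5 x 10^5 cells/well with laminin drop; continuous dosing days 0–12, media plus treatment refreshed DIV 5, 9. AxIS adaptive spike detection; mean single-electrode burst duration, AUC over four recordings, negative direction vs DMSO.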

The nature of experiment [12]: CCTE_Shafer_MEA_dev_interburst_interval_mean: CCTE's Neural Network Formation Assay for Mean Interburst Interval, Shafer Lab (AID 2284046; active = hit-call score of the fitted dose curve at least 0.9, where 1 is the maximum; inactive = score below 0.9;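 also: well-mean interburst interval of bursting electrodes as AUC over four recording days; curve fitted for decrease in interburst interval relative to DMSO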). The essentials:
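Recordings on days 5, 7, 9 and 12 give well-mean interburst interval across actively bursting electrodes, summarized as area under the curve. Cultures: rat cortical neurons, continuous exposure from day 0, compound renewed at feeds; decrease analyzed versus DMSO.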

A short description of experiment [13]: CCTE_Shafer_MEA_dev_inter_network_spike_interval_mean: CCTE's Neural Network Formation Assay for Mean Inter-network Spike Interval, Shafer Lab (AID 2284047; active = hit-call score of the fitted dose curve at least 0.9, where 1 is the maximum; inactive = score below 0.9). The essentials:
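Primary rat cortical neurons on 16-electrode MEA wells, exposed from plating day 0 through DIV 12, compound renewed at DIV 5 and 9 media changes. Mean interval between network-spike peaks recorded DIV 5, 7, 9, 12; collapsed as trapezoidal AUC, fitted downward versus DMSO.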

The nature of experiment [14]: CCTE_Shafer_MEA_dev_network_spike_number: CCTE's Neural Network Formation Assay for Number of Network Spikes, Shafer Lab (AID 2284048; active = hit-call score of the fitted dose curve at least 0.9, where 1 is the maximum; inactive = score below 0.9;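 as to AC50: fit as a loss of signal meaning fewer network spikes than DMSO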). The essentials: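 Rat cortical primary cultures on 48-well MEA (16 electrodes/well); continuous exposure DIV 0–12, full medium and treatment exchange DIV 5, 9. Readout: network spike count, AxIS adaptive detection, recordings DIV 5/7/9/12 collapsed to AUC; loss-of-signal fit, DMSO baseline.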

A short description of experiment [15]: CCTE_Shafer_MEA_dev_active_electrodes_number: CCTE's Neural Network Formation Assay for Number of Active Electrodes, Shafer Lab (AID 2284040).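 Also: potency for loss of active electrodes versus DMSO so lower counts are hits.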 The essentials: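 Developing rat cortical networks on MEAs, exposed DIV 0–12. Value is the AUC of active-electrode counts (≥5 spikes/min) from days 5, 7, 9, 12, relative to DMSO.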

Where “and” joins values, the source holds several entries; their conditions need not be identical. Equal entries are not always repeated. Records with an inconclusive call do not appear. The source holds several records for some structures; these can differ, active in one and inactive in another. Calls of active or inactive are those of the source. The calls were made as follows, unless noted: active = hit-call score of the fitted dose curve at least 0.9, where 1 is the maximum; inconclusive = response in the unintended direction; inactive = score below 0.9.

Sequence of Estrogen receptor (Homo sapiens) (P03372 whole entry, looked up): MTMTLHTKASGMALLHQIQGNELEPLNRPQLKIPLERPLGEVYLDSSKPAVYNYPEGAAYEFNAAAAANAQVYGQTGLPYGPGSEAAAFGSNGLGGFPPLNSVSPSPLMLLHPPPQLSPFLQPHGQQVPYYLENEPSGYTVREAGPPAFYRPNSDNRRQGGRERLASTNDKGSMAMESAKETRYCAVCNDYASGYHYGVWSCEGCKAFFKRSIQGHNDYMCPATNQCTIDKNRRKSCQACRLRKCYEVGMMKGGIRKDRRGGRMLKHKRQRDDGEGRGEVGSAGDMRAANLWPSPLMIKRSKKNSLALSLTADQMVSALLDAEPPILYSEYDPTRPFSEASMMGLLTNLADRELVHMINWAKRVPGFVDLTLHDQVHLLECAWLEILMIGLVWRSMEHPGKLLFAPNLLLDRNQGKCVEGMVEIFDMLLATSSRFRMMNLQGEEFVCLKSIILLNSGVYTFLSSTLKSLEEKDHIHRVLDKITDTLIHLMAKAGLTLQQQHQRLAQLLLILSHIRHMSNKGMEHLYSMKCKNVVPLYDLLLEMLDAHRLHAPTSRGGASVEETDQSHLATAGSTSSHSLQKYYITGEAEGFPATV

Turning to `CCCCCCOc1ccc(N)cc1`, the compound was called inactive in experiment [1] and in [2]. Moreover, the figures for the AC50 in experiment [3] and in [4] were 53.9 µM (active) and 42.7 µM (active), respectively.
Take `C[Si](C)(C)N[Si](C)(C)C`: the compound was called inactive in experiment [1], in experiment [2], in experiment [3], in experiment [5] and in [4].
As for `Cc1noc(NS(=O)(=O)c2ccc(N)cc2)c1C`, the compound was called inactive in experiment [6], in experiment [7], in experiment [8], in experiment [9], in experiment [10] and in [12]. Further, the call in experiment [13] and in experiment [14] was inactive. For the same compound, the AC50 in [11] is 24.1 µM (active).
For the compound `CCC1COC(=O)O1` (stereo not given), the compound was classed as inactive in experiment [1], in [2], in experiment [3], in [5] and in experiment [4].
As for `C[N+](C)(C)CCCNS(=O)(=O)C(F)(F)C(F)(F)C(F)(F)C(F)(F)C(F)(F)C(F)(F)C(F)(F)C(F)(F)F`, the concentration at half-maximal activity (AC50) in experiment [6] was 4.93 µM (active) and 2.98 µM (active); in experiment [7] it was 2.98 µM (active) and 4.47 µM (active); in [15] it was 1.13 µM (active) and 1.65 µM (active); in experiment [9] it was 1.55 µM (active) and 4.37 µM (active); in experiment [10] it was 2.98 µM (active); in [12], 2.43 µM (active) and 4.96 µM (active). In experiment [14], the AC50 is 1.43 µM (active). Moreover, the result in experiment [8], in experiment [10], in [11], in experiment [13] and in experiment [14] was inactive.
On to `O=C(O)CC(C(=O)O)S(=O)(=O)O` (stereo not given), for which the compound was called inactive in [1], in experiment [3], in [5] and in experiment [4].
Consider `O=c1c(O)c(-c2ccc(O)cc2O)oc2cc(O)cc(O)c12`, for which the AC50 is 133 µM (active) in experiment [1], 100 µM (active) in experiment [2], 109 µM (active) in experiment [3] and 146 µM (active) in experiment [5]. For the same compound, the result in experiment [4] was inactive.
As to `COC(=O)c1ccccc1C`, the compound was called inactive in [1], in experiment [3], in [5] and in experiment [4].
Consider `CCCCNS(=O)(=O)c1ccc(C)cc1`, for which the call in [1] and in experiment [3] was inactive. For the same compound, the AC50 in [4] is 0.0002 µM (active).
As to `CC(C)(C)N`, the result in experiment [1], in [3], in experiment [5] and in [4] was inactive.
Regarding `CCCCCCCCCC[N+](C)(CCCCCCCCCC)CCC[Si](OC)(OC)OC`, the compound was classed as inactive in [1] and in [4]. Moreover, the AC50 in [2] was 49.4 µM (active); in [5], 100 µM (active).
As for `CC(C)=CCCC(C)=CC#N`, the outcome in experiment [1], in [3] and in experiment [4] was inactive.
`CC1(C)[C@@H]2CC[C@@]1(C)C(=O)C2`: the call in experiment [1], in experiment [3] and in experiment [4] was inactive.
Consider `CCCCNC(=S)NCCCC`, for which the outcome in experiment [1], in experiment [3] and in [4] was inactive.
In the case of `CCC(C)(O)CCCC(C)C` (stereo not given), the result in [1] and in experiment [3] was inactive. In [4], the AC50 is 67.7 µM (active).
As to `CC(=O)/C=C/C1C(C)=CCCC1(C)C` (stereo not given), the result in experiment [1], in experiment [3], in experiment [5] and in [4] was inactive.
